Test results from PubChem BioAssay.
Where “and” joins values, the source holds several entries; their conditions need not be identical. Equal entries are not always repeated. The source holds several records for some structures; these can differ, active in one and inactive in another. Calls of active or inactive are those of the source. Unless noted, how the calls were made is not given here.

Legend:
[1] = HepG2 liver cancer cell viability effects, profiling panel, resazurin fluorescence, 24 h, PK04 Diversity Set (AID 1172); details: higher = more signal; further: test concentration not given here
[2] = basal S. cerevisiae growth modulation, no modifier, primary screen, OD600, strain BY4716, 24 h, basal condition (AID 1173); details: OD600, 24 h, higher = more signal, called active from +8 up or from −8 down
[3] = MM1S myeloma cell viability, profiling panel, resazurin fluorescence, basal, 24 h, PK04 Diversity Set (AID 1174); details: higher = more signal, called active from +8 up or from −8 down;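 further: MM1S multiple myeloma cell line; test concentration not given here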
[4] = biological target: Dihydroorotate dehydrogenase (quinone), mitochondrial (Plasmodium falciparum (isolate 3D7)) (UniProt Q08210); experiment: PfDHODH enzyme inhibitors, primary screen, biochemical, C-terminal His tag, absorbance 600 nm (AID 1175); details: DCIP absorbance 600 nm, higher = more signal, called active from +8 up or from −8 down;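 further: recombinant parasite enzyme with a five histidine tag at its C terminus; test concentration not given here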
Chain of Dihydroorotate dehydrogenase (quinone), mitochondrial (Plasmodium falciparum (isolate 3D7)) (Q08210 whole entry, looked up): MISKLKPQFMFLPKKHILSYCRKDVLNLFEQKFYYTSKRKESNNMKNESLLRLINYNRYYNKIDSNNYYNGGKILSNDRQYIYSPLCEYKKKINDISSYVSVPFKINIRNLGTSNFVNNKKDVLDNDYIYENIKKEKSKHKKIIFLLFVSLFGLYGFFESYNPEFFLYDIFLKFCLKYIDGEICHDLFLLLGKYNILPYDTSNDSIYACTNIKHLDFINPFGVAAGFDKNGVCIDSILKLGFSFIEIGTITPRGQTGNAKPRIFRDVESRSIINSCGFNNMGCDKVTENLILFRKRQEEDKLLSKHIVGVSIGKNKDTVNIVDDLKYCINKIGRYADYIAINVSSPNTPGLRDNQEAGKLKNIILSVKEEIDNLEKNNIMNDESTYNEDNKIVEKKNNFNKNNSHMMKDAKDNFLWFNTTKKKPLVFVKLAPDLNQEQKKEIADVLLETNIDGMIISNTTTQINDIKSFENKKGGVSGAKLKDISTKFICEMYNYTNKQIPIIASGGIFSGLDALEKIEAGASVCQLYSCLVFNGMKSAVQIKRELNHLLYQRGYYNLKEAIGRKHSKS

[5] = P. aeruginosa biofilm formation inhibitors, primary screen, strain PAO1, LB-PBS medium, absorbance 600 nm (AID 1176); further: test concentration not given here; details: P. aeruginosa PAO1 growth/biofilm, A600, 12 h; higher = more signal
[6] = S. cerevisiae RM11-1a growth modifiers, primary screen, strain RM11-1a, OD600, basal, 24 h (AID 1177); details: OD600, 24 h, higher = more signal, called active from +8 up or from −8 down;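 further: cultures grown under basal conditions with no added stressor; test concentration not given here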
[7] = E. coli acrAB mutant growth effects, primary screen, E. coli filamentation inducers, strain DRC39, OD650, 24 h (AID 1178); details: higher = more signal, called active from +8 up or from −8 down;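 further: growth measured as culture turbidity by optical density at 650 nm; test concentration not given here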
[8] = E. coli acrAB mutant growth effects, primary screen, E. coli filamentation inducers, strain DRC39, OD650, 48 h (AID 1179);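 further: screen aims at cell division blockers that make cells filament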; details: E. coli DRC39 delta-acrAB growth, higher = more signal, called active from +8 up or from −8 down
[9] = RPMI8226 myeloma cell viability, profiling panel, resazurin fluorescence, basal, 24 h, PK04 Diversity Set (AID 1180); details: higher = more signal;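 further: RPMI8826 multiple myeloma cell line at 5000 cells per well; test concentration not given here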
[10] = biological target: E3 ubiquitin-protein ligase XIAP (Homo sapiens) (UniProt P98170); experiment: XIAP binders, primary screen, biophysical, small-molecule microarray, fluorescence 635 nm (AID 1181); details: small-molecule microarray binding, higher = more signal;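 further: score merges 667 nm emission and signal to noise over triplicate slides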
Chain of E3 ubiquitin-protein ligase XIAP (Homo sapiens) (P98170 whole entry, looked up): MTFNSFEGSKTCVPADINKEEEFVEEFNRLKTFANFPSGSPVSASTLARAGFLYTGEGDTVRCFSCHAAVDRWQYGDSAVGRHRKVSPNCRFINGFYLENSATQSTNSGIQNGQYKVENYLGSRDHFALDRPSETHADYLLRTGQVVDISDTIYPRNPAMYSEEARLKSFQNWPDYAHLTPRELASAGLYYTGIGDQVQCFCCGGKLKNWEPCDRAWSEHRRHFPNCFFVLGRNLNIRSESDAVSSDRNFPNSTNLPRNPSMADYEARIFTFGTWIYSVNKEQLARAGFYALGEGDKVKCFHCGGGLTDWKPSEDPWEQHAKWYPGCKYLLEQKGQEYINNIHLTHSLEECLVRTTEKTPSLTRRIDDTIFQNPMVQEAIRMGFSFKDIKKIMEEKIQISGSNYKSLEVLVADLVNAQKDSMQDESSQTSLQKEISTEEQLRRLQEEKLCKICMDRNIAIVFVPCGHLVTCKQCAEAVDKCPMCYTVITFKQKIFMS

Structure (SMILES) | z-score [1] | z-score [2] | z-score [3] | composite z-score [4] | z-score [5] | z-score [6] | z-score [7] | z-score [8] | z-score [9] | composite z-score [10]
CC(C)C(=O)N[C@@H]1CCCN1C(=O)C=Cc1ccccc1 | -0.0786 | -1.17 (inactive) | -0.0492 (inactive) | -1.3 (inactive) | 0.286 (inactive) | -1.19 (inactive) | 0.595 (inactive) | -0.0803 (inactive) | 0.227 | -0.113
O=C1[C@H]2[C@H]3[C@H](O)[C@H](O)CC(=NOCc4ccccc4)[C@H]3CC[C@H]2C(=O)N1Cc1ccccc1 | 0.447 | -2.68 (inactive) | 1.58 (inactive) | -2.59 (inactive) | 0.106 (inactive) | -2.13 (inactive) | 0.323 (inactive) | -0.777 (inactive) | 0.719 | -0.13
CO[C@H]1COC(=O)CC=C[C@@H](C)COC(=O)[C@@H](OCc2ccccc2)C=C[C@@H]1C | 0.537 | -1.93 (inactive) | 0.155 (inactive) | -0.825 (inactive) | -0.72 (inactive) | -0.78 (inactive) | 0.84 (inactive) | 0.929 (inactive) | 0.142 | -0.245
CCOC(=O)[C@@H]1CC=C2CC1C(=O)N1CCC[C@@H]1[C@H]2O[Si](C)(C)C(C)(C)C (stereo not given in full) | -0.464 and 1.65 | 0.0163 (inactive) and -8.53 (active) | -0.226 (inactive) and 1.07 (inactive) | -0.259 (inactive) and -0.198 (inactive) | -0.0825 (inactive) and -0.377 (inactive) | -1.35 (inactive) and 0.069 (inactive) | 0.03 (inactive) and 0.867 (inactive) | 0.262 (inactive) and -0.586 (inactive) | -0.516 and 0.845 | -0.343 and -0.171
CCCC[C@@H]1CN2[C@H](c3ccc(Br)cc3)[C@@H](C)CC[C@H]2C(=O)O1 | 0.0187 and 0.563 | -1.99 (inactive) and -1.8 (inactive) | 0.0474 (inactive) and 0.358 (inactive) | 0.0663 (inactive) and -0.155 (inactive) | 0.192 (inactive) and -0.172 (inactive) | 0.434 (inactive) and -0.478 (inactive) | 1.06 (inactive) and 0.354 (inactive) | 0.958 (inactive) and 0.41 (inactive) | 0.735 and 0.839 | -0.256 and -0.352
C=C[C@@H](C)[C@@H](O)c1ccc(O)c2ccccc12 | -0.278 and 0.0891 | -14.7 (active) and -15 (active) | -0.938 (inactive) and -1.51 (inactive) | -2.38 (inactive) and -3.35 (inactive) | 0.814 (inactive) and -0.0697 (inactive) | -0.143 (inactive) and 0.291 (inactive) | 0.652 (inactive) and 0.297 (inactive) | 0.347 (inactive) and 0.106 (inactive) | -0.777 and -1.42 | -0.22 and 1.24
COC(=O)[C@@]1(Cc2ccccc2)[C@H]2c3cc(C(=O)N(C)C)n(C[C@H](O)CO)c3C[C@H]2CN1C(=O)c1ccccc1 | -0.777 and -0.734 | 0.168 (inactive) and 1.78 (inactive) | -0.939 (inactive) and -0.957 (inactive) | -0.402 (inactive) and 0.547 (inactive) | 1.32 (inactive) and 0.15 (inactive) | 1.03 (inactive) and -0.204 (inactive) | 0.146 (inactive) and -0.785 (inactive) | -0.121 (inactive) and -0.352 (inactive) | -0.205 and -0.62 | 0.333 and 0.107
C=CCN(C(=O)C1N(c2ccc(CCO)cc2)C(=O)C2C(C(=O)O)C3C=CC21O3)c1ccc(OC)cc1 (stereo not given) | -1.89 and 0.336 | -0.311 (inactive) and -0.641 (inactive) | -1.58 (inactive) and 0.522 (inactive) | 0.51 (inactive) and -0.392 (inactive) | -0.606 (inactive) and 0.428 (inactive) | 0.671 (inactive) and -0.529 (inactive) | -0.782 (inactive) and 0.15 (inactive) | -0.949 (inactive) and -0.249 (inactive) | -0.641 and -0.0655 | 0.0808 and -0.0054
